Test results reported in PubChem BioAssay (NCATS).
Inconclusive results are not listed. The source made the active and inactive calls. Calls come from the whole dose curve; as a rule, active = well fitted curve in the direction sought with a large enough effect; inconclusive = small, poorly fitted or top-dose-only effect, or another doubt; inactive = no such curve, though single readings can be large; an effect the other way counts as inactive or inconclusive.

Legend:
[1] = target: ATP-dependent 6-phosphofructokinase (Trypanosoma brucei brucei) (UniProt O15648); test: qHTS Assay to Find Inhibitors of T. brucei phosphofructokinase: hit validation (AID 492961);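 note: luminescence reports ADP formed as PFK phosphorylates fructose-6-phosphate with ATP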
Chain of ATP-dependent 6-phosphofructokinase (Trypanosoma brucei brucei) (O15648 whole entry, looked up): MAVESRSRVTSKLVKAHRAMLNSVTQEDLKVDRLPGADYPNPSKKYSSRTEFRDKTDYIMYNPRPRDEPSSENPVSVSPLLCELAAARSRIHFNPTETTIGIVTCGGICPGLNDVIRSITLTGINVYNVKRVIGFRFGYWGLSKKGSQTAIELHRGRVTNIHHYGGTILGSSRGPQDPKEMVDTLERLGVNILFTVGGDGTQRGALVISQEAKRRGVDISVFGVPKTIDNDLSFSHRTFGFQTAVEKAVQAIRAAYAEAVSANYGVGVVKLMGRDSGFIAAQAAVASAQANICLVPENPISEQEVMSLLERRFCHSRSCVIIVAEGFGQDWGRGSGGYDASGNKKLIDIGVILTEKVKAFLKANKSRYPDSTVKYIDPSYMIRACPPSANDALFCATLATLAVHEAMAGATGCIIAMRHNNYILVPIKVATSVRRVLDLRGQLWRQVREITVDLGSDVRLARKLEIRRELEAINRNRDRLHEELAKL
Summary of the method: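 Inhibition of parasite PFK is measured as reduced ADP formation, quantified via luciferase after ATP depletion. Assay used 0.1 mM ATP, 0.5 mM F6P, 1.25 nM enzyme, 45 min incubation.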

[2] = target: Luciferin 4-monooxygenase (Photinus pyralis) (UniProt P08659); test: Biochemical firefly luciferase enzyme assay for NPC (AID 624030);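 note: purified P. pyralis luciferase at 10 nM with luciferin and ATP substrate; nearly all actives have a fitted effect of over 70% in size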
Chain of Luciferin 4-monooxygenase (Photinus pyralis) (P08659 whole entry, looked up): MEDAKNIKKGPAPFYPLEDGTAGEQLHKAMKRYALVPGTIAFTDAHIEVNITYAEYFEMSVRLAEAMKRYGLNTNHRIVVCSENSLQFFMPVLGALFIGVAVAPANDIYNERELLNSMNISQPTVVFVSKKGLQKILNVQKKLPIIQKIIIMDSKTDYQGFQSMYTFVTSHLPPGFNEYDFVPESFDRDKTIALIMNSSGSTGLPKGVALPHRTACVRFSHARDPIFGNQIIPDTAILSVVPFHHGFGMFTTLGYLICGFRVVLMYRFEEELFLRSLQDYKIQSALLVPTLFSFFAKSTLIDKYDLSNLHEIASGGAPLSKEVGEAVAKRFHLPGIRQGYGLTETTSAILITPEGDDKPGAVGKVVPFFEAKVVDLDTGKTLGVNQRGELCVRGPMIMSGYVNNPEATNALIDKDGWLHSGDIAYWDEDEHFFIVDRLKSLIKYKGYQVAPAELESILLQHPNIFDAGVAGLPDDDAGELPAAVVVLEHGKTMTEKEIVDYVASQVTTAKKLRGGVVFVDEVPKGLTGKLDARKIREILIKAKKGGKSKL
Summary of the method: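 Purified P. pyralis luciferase at 10 nM in 50 mM Tris Acetate (final), luminescence read within 5 minutes of enzyme addition to compounds. Activity normalised to PTC124 versus DMSO; concentration-response curves classed by r2, magnitude and activity.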

[3] = S16 Schwann cell viability assay (CellTiter-Glo assay) (AID 624031);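 note: native untransfected S16 rat Schwann cells; cellular ATP luminescence as a viability measure; nearly all actives have a fitted effect of over 70% in size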
Summary of the method: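 Cells were seeded at 500-750 per well in phenol red-free DMEM with 10% FBS and left overnight. Compounds or DMSO were pinned in, incubation ran 24 h at 37 °C/5% CO2, then CellTiter-Glo reagent was added and luminescence measured.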

[4] = S16 Schwann cell PMP22 intronic element firefly luciferase assay (AID 624032); note: nearly all actives have a fitted effect of over 30% in size
Summary of the method: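 Rat S16 Schwann cells stably carrying firefly luciferase driven by a PMP22 intronic element, in 10% FBS, treated 24 h at 37 C. ONE-Glo luminescence normalized to PTC124 control and DMSO (0%); curves classed by r2, magnitude and activity.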

[5] = target: Rap guanine nucleotide exchange factor 3 (Homo sapiens) (UniProt O95398); test: Confirmatory qHTS for antagonist of cAMP-regulated guanine nucleotide exchange factor 3 (EPAC1) (AID 1645880); conditions: EPAC1 Rap1B-BODIPY-GDP exchange, fluorescence; activity, negative = inhibition: at 115 µM (top of the series); note: nearly all actives have a fitted effect of over 55% in size
Chain of Rap guanine nucleotide exchange factor 3 (Homo sapiens) (O95398 whole entry, looked up): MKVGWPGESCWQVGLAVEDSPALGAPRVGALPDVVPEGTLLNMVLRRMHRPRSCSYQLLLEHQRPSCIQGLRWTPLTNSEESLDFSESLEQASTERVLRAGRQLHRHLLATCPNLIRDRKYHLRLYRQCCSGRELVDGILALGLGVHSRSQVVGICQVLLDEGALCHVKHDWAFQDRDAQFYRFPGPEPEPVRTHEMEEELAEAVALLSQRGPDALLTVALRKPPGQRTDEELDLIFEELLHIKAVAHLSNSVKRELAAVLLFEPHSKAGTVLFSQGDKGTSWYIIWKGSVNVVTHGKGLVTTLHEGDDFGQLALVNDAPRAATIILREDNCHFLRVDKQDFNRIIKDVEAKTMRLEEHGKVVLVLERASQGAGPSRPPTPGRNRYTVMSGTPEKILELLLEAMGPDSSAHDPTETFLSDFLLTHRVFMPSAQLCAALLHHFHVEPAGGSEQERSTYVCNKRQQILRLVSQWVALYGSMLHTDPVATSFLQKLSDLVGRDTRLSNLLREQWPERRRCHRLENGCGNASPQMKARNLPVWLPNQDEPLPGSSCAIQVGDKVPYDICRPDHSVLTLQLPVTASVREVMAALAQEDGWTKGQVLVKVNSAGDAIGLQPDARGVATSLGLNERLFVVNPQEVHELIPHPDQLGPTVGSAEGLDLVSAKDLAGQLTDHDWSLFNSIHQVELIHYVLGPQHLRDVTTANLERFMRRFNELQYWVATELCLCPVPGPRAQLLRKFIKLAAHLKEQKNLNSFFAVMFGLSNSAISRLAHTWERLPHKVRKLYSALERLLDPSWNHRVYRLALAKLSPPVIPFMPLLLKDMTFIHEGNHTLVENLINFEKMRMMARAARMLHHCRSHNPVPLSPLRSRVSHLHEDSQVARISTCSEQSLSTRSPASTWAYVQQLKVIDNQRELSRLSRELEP
Summary of the method: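 Nucleotide exchange uses 100 nM EPAC1, 250 nM RAP1B-BODIPY-GDP and 50 uM GDP, with compounds in a concentration-titration series. After 5 min at room temperature, fluorescence (480 nm ex/540 nm em) is read every 5 min for 30 min. Data are normalized to control ATA and DMSO.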

[6] = target: Rap guanine nucleotide exchange factor 3 (Homo sapiens) (UniProt O95398); test: Confirmatory qHTS for agonist of cAMP-regulated guanine nucleotide exchange factor 3 (EPAC1) (AID 1645881);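 note: EPAC1 catalysed release of BODIPY-GDP from Rap1B seen as fluorescence loss; nearly all actives have a fitted effect of over 75% in size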
[7] = target: Rap guanine nucleotide exchange factor 3 (Homo sapiens) (UniProt O95398); test: Counterscreen qHTS for antagonist of cAMP-regulated guanine nucleotide exchange factor 3 (EPAC1) (AID 1645888);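 note: fluorescence loss as bound BODIPY-GDP is released from Rap1B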
Summary of the method: (§1)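 Rap1B–BODIPY-GDP (250 nM) with 50 uM GDP; compounds pin-transferred to 9.74 nM–152 uM final (activator) or from 7.32 nM upwards (inhibitor). Fluorescence Ex/Em 480/540 nm read at 5 and 30 min, then after adding cAMP or buffer, at room temperature.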

[8] = target: Rap guanine nucleotide exchange factor 3 (Homo sapiens) (UniProt O95398); test: Counterscreen qHTS for agonist of cAMP-regulated guanine nucleotide exchange factor 3 (EPAC1) (AID 1645889); note: nearly all actives have a fitted effect of over 40% in size
Summary of the method: as §1

[9] = qHTS profiling for inhibitors of Plasmodium falciparum proliferation (AID 504749); note: nearly all actives have a fitted effect of over 60% in size; note: potency is the fitted concentration of half-maximal effect; conditions: P. falciparum in erythrocytes, SYBR Green DNA, 72 h; parasite line A
Summary of the method: (§2)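 P. falciparum-infected erythrocytes (0.3% parasitemia, 2.5% hematocrit) incubated with compound 72 h at 37 C, 5% CO2. Parasite DNA detected by SYBR Green after lysis, overnight at room temperature; normalised to 0.29 uM artemisinin and DMSO.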

7G8 = test: as above; conditions: P. falciparum in erythrocytes, SYBR Green DNA, 72 h; series mostly up to 28.7 µM
Summary of the method: as §2

AA1029 = test: as above; conditions: P. falciparum in erythrocytes, SYBR Green DNA, 72 h; series mostly up to 28.7 µM
Summary of the method: as §2

AS120 = test: as above; conditions: P. falciparum in erythrocytes, SYBR Green DNA, 72 h; series mostly up to 28.7 µM
Summary of the method: as §2

ATS189 = test: as above; conditions: P. falciparum in erythrocytes, SYBR Green DNA, 72 h; series mostly up to 28.7 µM
Summary of the method: as §2

ATS95 = test: as above; conditions: P. falciparum in erythrocytes, SYBR Green DNA, 72 h; series mostly up to 28.7 µM
Summary of the method: as §2

C2A = test: as above; conditions: P. falciparum in erythrocytes, SYBR Green DNA, 72 h; series mostly up to 28.7 µM
Summary of the method: as §2

CP185 = test: as above; conditions: P. falciparum in erythrocytes, SYBR Green DNA, 72 h; series mostly up to 28.7 µM
Summary of the method: as §2

CP191 = test: as above; conditions: P. falciparum in erythrocytes, SYBR Green DNA, 72 h; series mostly up to 28.7 µM
Summary of the method: as §2

CP192 = test: as above; conditions: P. falciparum in erythrocytes, SYBR Green DNA, 72 h; series mostly up to 28.7 µM
Summary of the method: as §2

CP194 = test: as above; conditions: P. falciparum in erythrocytes, SYBR Green DNA, 72 h; series mostly up to 28.7 µM
Summary of the method: as §2

CP217 = test: as above; conditions: P. falciparum in erythrocytes, SYBR Green DNA, 72 h; series mostly up to 28.7 µM
Summary of the method: as §2

CP237 = test: as above; conditions: P. falciparum in erythrocytes, SYBR Green DNA, 72 h; series mostly up to 28.7 µM
Summary of the method: as §2

CP238 = test: as above; conditions: P. falciparum in erythrocytes, SYBR Green DNA, 72 h; series mostly up to 28.7 µM
Summary of the method: as §2

CP247 = test: as above; conditions: P. falciparum in erythrocytes, SYBR Green DNA, 72 h; series mostly up to 28.7 µM
Summary of the method: as §2

CP252 = test: as above; conditions: P. falciparum in erythrocytes, SYBR Green DNA, 72 h; series mostly up to 28.7 µM
Summary of the method: as §2

CP256 = test: as above; conditions: P. falciparum in erythrocytes, SYBR Green DNA, 72 h; series mostly up to 28.7 µM
Summary of the method: as §2

CP260 = test: as above; conditions: P. falciparum in erythrocytes, SYBR Green DNA, 72 h; series mostly up to 28.7 µM
Summary of the method: as §2

CP262 = test: as above; conditions: P. falciparum in erythrocytes, SYBR Green DNA, 72 h; series mostly up to 28.7 µM
Summary of the method: as §2

CP265 = test: as above; conditions: P. falciparum in erythrocytes, SYBR Green DNA, 72 h; series mostly up to 28.7 µM
Summary of the method: as §2

CP269 = test: as above; conditions: P. falciparum in erythrocytes, SYBR Green DNA, 72 h; series mostly up to 28.7 µM
Summary of the method: as §2

CP286 = test: as above; conditions: P. falciparum in erythrocytes, SYBR Green DNA, 72 h; series mostly up to 28.7 µM
Summary of the method: as §2

CP297 = test: as above; conditions: P. falciparum in erythrocytes, SYBR Green DNA, 72 h; series mostly up to 28.7 µM
Summary of the method: as §2

CP335 = test: as above; conditions: P. falciparum in erythrocytes, SYBR Green DNA, 72 h; series mostly up to 28.7 µM
Summary of the method: as §2

DFO2036 = test: as above; conditions: P. falciparum in erythrocytes, SYBR Green DNA, 72 h; series mostly up to 28.7 µM
Summary of the method: as §2

DIV14 = test: as above; conditions: P. falciparum in erythrocytes, SYBR Green DNA, 72 h; series mostly up to 28.7 µM
Summary of the method: as §2

DIV17 = test: as above; conditions: P. falciparum in erythrocytes, SYBR Green DNA, 72 h; series mostly up to 28.7 µM
Summary of the method: as §2

Dd2 = test: as above; conditions: P. falciparum in erythrocytes, SYBR Green DNA, 72 h; series mostly up to 28.7 µM
Summary of the method: as §2

ECU = test: as above; conditions: P. falciparum in erythrocytes, SYBR Green DNA, 72 h; series mostly up to 28.7 µM
Summary of the method: as §2

FAB9 = test: as above; conditions: P. falciparum in erythrocytes, SYBR Green DNA, 72 h; series mostly up to 28.7 µM
Summary of the method: as §2

GB4 = test: as above; conditions: P. falciparum in erythrocytes, SYBR Green DNA, 72 h; series mostly up to 28.7 µM
Summary of the method: as §2

ICS = test: as above; conditions: P. falciparum in erythrocytes, SYBR Green DNA, 72 h; series mostly up to 28.7 µM
Summary of the method: as §2

JCK = test: as above; conditions: P. falciparum in erythrocytes, SYBR Green DNA, 72 h; series mostly up to 28.7 µM
Summary of the method: as §2

N140 = test: as above; conditions: P. falciparum in erythrocytes, SYBR Green DNA, 72 h; series mostly up to 28.7 µM
Summary of the method: as §2

P93_24 = test: as above; conditions: P. falciparum in erythrocytes, SYBR Green DNA, 72 h; series mostly up to 28.7 µM
Summary of the method: as §2

P94_40 = test: as above; conditions: P. falciparum in erythrocytes, SYBR Green DNA, 72 h; series mostly up to 28.7 µM
Summary of the method: as §2

PC49 = test: as above; conditions: P. falciparum in erythrocytes, SYBR Green DNA, 72 h; series mostly up to 28.7 µM
Summary of the method: as §2

SC27B = test: as above; conditions: P. falciparum in erythrocytes, SYBR Green DNA, 72 h; series mostly up to 28.7 µM
Summary of the method: as §2

TAB109 = test: as above; conditions: P. falciparum in erythrocytes, SYBR Green DNA, 72 h; series mostly up to 28.7 µM
Summary of the method: as §2

TAB113 = test: as above; conditions: P. falciparum in erythrocytes, SYBR Green DNA, 72 h; series mostly up to 28.7 µM
Summary of the method: as §2

TAB165 = test: as above; conditions: P. falciparum in erythrocytes, SYBR Green DNA, 72 h; series mostly up to 28.7 µM
Summary of the method: as §2

W2 = test: as above; conditions: P. falciparum in erythrocytes, SYBR Green DNA, 72 h; series mostly up to 28.7 µM
Summary of the method: as §2

Measured: Potency

C=C[C@]1(C)C[C@@H](OC(=O)CSCCN(CC)CC)[C@]2(C)C(C)CC[C@]3(CCC(=O)[C@H]32)[C@@H](C)[C@@H]1O (stereo not given in full)
inactive: [1] | [2] | [3] | [4] | [5] | [6] | [7] | [8] | CP192 | CP262 | FAB9 | JCK | PC49
active: [9] 10 µM | 7G8 11.2 µM | AA1029 5.01 µM | AS120 10 µM | ATS189 8.91 µM | ATS95 7.94 µM | C2A 11.2 µM | CP185 5.01 µM | CP191 7.94 µM | CP194 7.57 µM | CP217 10 µM | CP237 8.91 µM | CP238 11.2 µM | CP247 6.31 µM | CP252 7.08 µM | CP256 8.91 µM | CP260 5.62 µM | CP265 8.91 µM | CP269 6.75 µM | CP286 3.55 µM | CP297 6.75 µM | CP335 5.36 µM | DFO2036 10 µM | DIV14 15.1 µM | DIV17 13.5 µM | Dd2 3.16 µM | ECU 12.6 µM | GB4 6.75 µM | ICS 3.98 µM | N140 8.91 µM | P93_24 5.01 µM | P94_40 4.47 µM | SC27B 7.94 µM | TAB109 3.98 µM | TAB113 11.2 µM | TAB165 7.08 µM | W2 2.13 µM
